Pf growth 96h: P. falciparum growth inhibition at 96 hour, primary screen for plastid delayed-death inhibitors; 6.9% of 320,000 active; P. falciparum luciferase reporter growth, 96 h; Potency, µM (doses to about 28.7 µM), hits mostly inhibitors; AID 504834
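Erythrocytes infected with luciferase-expressing P. falciparum were dispensed at 2% hematocrit and 0.05% parasitemia (final), then incubated with compounds 96 hours at 37 C in 5% CO2. Luminescence after detection reagent addition reported growth.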
AMA1-RON2 inh: AMA1-RON2 (P. falciparum) interaction inhibition; AlphaScreen AMA1-biotinylated RON2 peptide binding; Potency, µM (titrated, usually from 58.2 µM), most hits filed as inhibitors; 0.2% of 360,000 active; AID 720542; further: nearly all actives have a fitted effect of over 45% in size
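AMA1 (3D7) with his tag at 25 nM final met compounds first, then biotinylated RON2 peptide at 25 nM; detection used donor plus acceptor beads, 10 µg/mL apiece, read by AlphaScreen after 30 min at room temperature.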
Shiga inhibitor: Shiga toxin inhibition; Vero cells, Shiga toxin protein synthesis inhibition reporter; inhibition, % at 38.7 µM; 9.2% of 290,000 active; in the data active means inhibition mostly above about 28%, no sharp cut-off; inactive means mostly below about 43%
SARS PLP yeast: SARS-CoV PLP inhibition in yeast; S. cerevisiae expressing SARS-CoV PLpro, growth rescue; Potency, µM (top dose mostly 32.9 µM), most hits filed as activators; 0.19% of 330,000 active; AID 485353; calls by dose curve; further: nearly all actives have a fitted effect of over 55% in size
Cycloheximide cs: counter-screen for Shiga toxin inhibitors: cycloheximide protein synthesis inhibition. max response, %. 12% of 300,000 active. cell reporter, cycloheximide protein synthesis inhibition counterscreen; in the data active means max response mostly above about 13%, no sharp cut-off; inactive means mostly below about 14%; further: read at 38.3 µM for the half of the compounds with a filed dose
Pf growth 48h: inhibits P. falciparum growth in the first generation, 48 h; P. falciparum luciferase growth in erythrocytes, 48 h; 5.9% of 310,000 active; Potency, µM (doses to about 28.7 µM), actives largely listed as inhibitors
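First compound was added to culture medium, then infected red cells at 0.1% parasitemia and 2% hematocrit (final). After incubation at 37 C under 5% CO2, luciferase detection reagent was dispensed and light output recorded.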
Each line names hits and unclear results; the compound was inactive in the other large screens. Sampled rows, rich in hits. Any-hit rate of the full collection: about 19%. Unless noted, the call rests on the fitted dose curve; in most records, active means well fitted curve in the direction sought with a large enough effect; inconclusive means small, poorly fitted or top-dose-only effect, or another doubt; inactive means no such curve, though single readings can be large; an effect the other way counts as inactive or inconclusive.

O=C(N/N=C/c1ccccc1)c1c(O)c2ccccc2[nH]c1=O	none
COc1ccc2[nH]c3c(NCCCOC(C)C)ncnc3c2c1	Cycloheximide cs 43.9
CCn1nnnc1SCC(=O)Nc1ccc2c(c1)OCO2	Shiga inhibitor 45
Cc1nnc(SCC(N)=O)n1CCc1ccccc1	none
C(#CCN1CCCC1)CC(c1ccccc1)c1ccccc1	Pf growth 48h inconclusive
COc1ccc(C2=Nn3c(nnc3-c3cc(OC)ccc3OC)SC2)c(OC)c1	none (no result: Pf growth 96h, AMA1-RON2 inh, SARS PLP yeast, Pf growth 48h)
CC1(C)CC1C(=O)Nc1ccc([N+](=O)[O-])cc1Br (configuration not stated)	none
Cc1cc(C(=O)NNc2ccc(C(C)C)cc2)n(C(C)(C)C)n1	none
COc1cc(/C=N/NC(=O)c2cccc([N+](=O)[O-])c2)ccc1O	none
CCO[C@H]1OC(C(=O)NCc2nc3ccccc3[nH]2)=C[C@@H](c2csc3ccccc23)[C@@H]1CCCO	Pf growth 96h 10µM, Pf growth 48h 10µM
CC(=O)c1cccc(NC(=O)NC2CCCCCCC2)c1	Pf growth 96h inconclusive, Cycloheximide cs 36
Cc1ccc(OCC(=O)OCC(=O)NC2CCS(=O)(=O)C2)cc1C (configuration not stated)	none (no result: Pf growth 96h, Shiga inhibitor, SARS PLP yeast, Cycloheximide cs, Pf growth 48h)
COc1ccc(OC)c(C(O)c2ncc(-c3ccccc3OC)[nH]2)c1 (configuration not stated)	none (no result: Pf growth 96h, Shiga inhibitor, SARS PLP yeast, Cycloheximide cs, Pf growth 48h)
O=C(CCCOc1ccc(Cl)cc1Cl)N/N=C/c1cccc([N+](=O)[O-])c1	none
COC(=O)CNC(c1ccccc1)c1cc(Br)ccc1NC(=O)OCc1ccccc1 (configuration not stated)	Pf growth 96h inconclusive, Pf growth 48h inconclusive
COC(=O)CCCC1=CC2=CC(=O)C(C)(OC(=O)c3cccs3)C(=O)C2=CN1Cc1ccccc1 (configuration not stated)	Pf growth 96h inconclusive, Pf growth 48h 13µM
N#Cc1nc(COc2ccccc2)oc1N1CCC(Cc2ccccc2)CC1	AMA1-RON2 inh inconclusive, Pf growth 48h 9.3µM
CC(=O)c1cccc(NC(=S)NC(=O)c2cccc(Cl)c2)c1	Shiga inhibitor active, Cycloheximide cs 30
COc1ccc(-c2c(C)nn3c(-c4ccccc4)cc(C)nc23)cc1	Pf growth 96h inconclusive
O=C(/C=C/c1ccco1)N1CCC(Cc2ccccc2)CC1	AMA1-RON2 inh inconclusive, Shiga inhibitor 84, Cycloheximide cs 26, Pf growth 48h inconclusive
Cc1cccc(NNC(=O)c2c(F)cccc2Cl)c1	none
COc1ccc(C(=O)N/N=C(\C)c2ccccn2)cc1OC	Shiga inhibitor 42, Cycloheximide cs 22, Pf growth 48h inconclusive
Cc1c(C(=O)NCCSCc2cccc(C(F)(F)F)c2)cnn1-c1ccc(Cl)cc1	Pf growth 96h inconclusive
CS(=O)(=O)c1ccc(C(=O)Nc2cc(S(C)(=O)=O)ccc2Cl)cc1	none
O=C(NC1=NCCS1)c1cccc(F)c1	none (no result: Pf growth 96h, Shiga inhibitor, SARS PLP yeast, Cycloheximide cs, Pf growth 48h)
Cc1ccc(C(Sc2ccccc2)C(Cn2cncn2)C(=O)c2ccccc2)cc1 (configuration not stated)	Pf growth 96h 9.28µM (no result: Pf growth 48h)
O=S(=O)(O)c1ccc(O)cc1	none (no result: AMA1-RON2 inh, Shiga inhibitor, SARS PLP yeast, Cycloheximide cs)
Cc1ccc2cc(C)c(SCC(=O)Nc3cc(C)on3)nc2c1	Pf growth 96h inconclusive
CCCCCCCNC(=O)C1(CC2CC(c3ccc(Cl)cc3)=NO2)CCN(C(=O)C2(C)CC2)CC1 (configuration not stated)	Pf growth 96h inconclusive, Pf growth 48h inconclusive
Cc1c(NC(=O)c2cccs2)cccc1-c1nc2ccccc2s1	none
Nc1ccccc1C(=O)NNc1c2ccccc2nc2ccccc12	Pf growth 96h inconclusive, Shiga inhibitor 111.0, Cycloheximide cs 18.6, Pf growth 48h inconclusive
COc1ccc(OCC(O)CN2CCNCC2)cc1 (configuration not stated)	none
O=C(Nc1ccc(Cl)c(Cl)c1)Nc1cc(C(=O)NC2CC2)ccc1Cl	Pf growth 96h inconclusive, Pf growth 48h 13µM (no result: AMA1-RON2 inh)
Cc1cc(C)cc(C(O)c2ncc(-c3ccc4ccccc4c3)[nH]2)c1 (configuration not stated)	none (no result: Pf growth 96h, Shiga inhibitor, SARS PLP yeast, Cycloheximide cs, Pf growth 48h)
Cc1ccc(S(=O)(=O)N(C)CCCC(=O)NC(C)(C)CO)cc1	Pf growth 96h inconclusive
CC(C)(C)c1ccc(NC(=O)c2c(F)cccc2Cl)cc1	Pf growth 96h 9.3µM, Shiga inhibitor 55, Cycloheximide cs 31, Pf growth 48h inconclusive
CCCC[n+]1c(C)sc2ccc(C)cc21	Pf growth 96h 4.7µM
O=C(Cn1nnc(-c2ccc(OCc3ccccc3F)cc2)n1)N1CCOCC1	Shiga inhibitor active, Cycloheximide cs 21 (no result: Pf growth 96h)
O=C(CCc1ccccc1)n1nc(-c2ccco2)nc1SCc1ccccc1	Pf growth 96h inconclusive (no result: Pf growth 48h)
OCCO	none (no result: Pf growth 96h, Shiga inhibitor, Cycloheximide cs, Pf growth 48h)
CCOC(=O)Cc1csc(NC(=O)CC)n1	none
COC(=O)C[C@@H]1CC[C@@H](NS(=O)(=O)c2ccc(OC)cc2)[C@@H](CO)O1	none (no result: Pf growth 96h, Shiga inhibitor, SARS PLP yeast, Cycloheximide cs, Pf growth 48h)
CC1(C)Cc2c(cnn2-c2ccccc2)C(NC(=O)CCCn2cncn2)C1 (configuration not stated)	Pf growth 96h 11.7µM, Cycloheximide cs 24.4
COc1ccc(C(=O)CN2Cc3ccccc3C2=N)cc1	Shiga inhibitor 88.2, Cycloheximide cs 29.9
CC(N=Cc1cc([N+](=O)[O-])ccc1O)c1ccccc1 (configuration not stated)	Pf growth 48h inconclusive
O=c1oc(CCO)cc2ccc(Br)cc12	none (no result: Pf growth 96h, Shiga inhibitor, Cycloheximide cs, Pf growth 48h)
COc1nc(NCc2ccco2)nc(NC2CCCCC2)n1	Cycloheximide cs 26.3
COc1ccc(OC)c(C2=Nn3c(nnc3C3CCCCC3)SC2)c1	Pf growth 96h 9.3µM, Pf growth 48h inconclusive
COc1ccc2c(c1OC)CN1CCc3cc4c(cc3C1C2)OCO4 (configuration not stated)	Pf growth 96h inconclusive, Pf growth 48h inconclusive
O=C(CCSCCc1ccccn1)Nc1cccc([N+](=O)[O-])c1	none
COC(=O)C1C(=O)C=C(Nc2ccc(F)cc2)CC1c1ccc(OC)cc1 (configuration not stated)	Cycloheximide cs 24.9
Fc1ccccc1CSc1ccc(-c2ccco2)nn1	Shiga inhibitor 120, Cycloheximide cs 50
CCCOC(=O)c1cc(-c2ccc(C=O)o2)ccc1Cl	Pf growth 96h inconclusive, Cycloheximide cs 29
COC(=O)N/N=C(\C)c1ccccc1OC(F)F	none
CCc1ccc(-c2cc(C(=O)O)c3ccccc3n2)s1	Pf growth 96h inconclusive
Cc1ccc(N2NC(C)(c3cccs3)NC2=S)cc1 (configuration not stated)	Pf growth 96h inconclusive, Shiga inhibitor 74, Cycloheximide cs 31
CN1CCN(C(=O)CCn2c(=O)c3cccn3c3cccnc32)CC1	Pf growth 96h 13µM
CCOc1ccc(NC(=O)c2ccc(OCC3CCCO3)cc2)cc1S(=O)(=O)N(CC)CC (configuration not stated)	Pf growth 96h 10µM, Pf growth 48h 10µM (no result: Shiga inhibitor, Cycloheximide cs)
O=C(N/N=C/c1ccc(OC(F)F)cc1)C1=COCCO1	Shiga inhibitor 78, Cycloheximide cs 51
C=CCn1c(COC)nnc1SCC(=O)c1ccc(F)cc1	Shiga inhibitor 44, Cycloheximide cs 16
CCN(CC)C(=O)CSc1nc(Cc2ccccc2)nc2ccccc12	Pf growth 96h inconclusive
Cc1cccc(-n2ncc3c2CCCC3NC(=O)Cn2cccn2)c1C (configuration not stated)	Cycloheximide cs 19.0
O=C(CCC1COc2ccccc2O1)NCc1ccccc1 (configuration not stated)	Pf growth 96h 3.7µM (no result: Pf growth 48h)
O=C(Cc1cccc(NC(=O)C2CCN(C(=O)CCc3ccccc3)CC2)c1)Nc1cccc(C(=O)N2CCCCC2)c1	none (no result: Pf growth 96h, Shiga inhibitor, SARS PLP yeast, Cycloheximide cs, Pf growth 48h)

Source: PubChem
